Screening data as filed in PubChem BioAssay.
INS promoter inh: inhibitors of insulin promoter-driven GFP, primary screen, imaging, TRM-6 cells (human fetal islet line), eGFP reporter, cell count; reporter expression induced with tamoxifen; inhibition, % at 2 µM; actives 0.9% (n = 130,000); AID 1273, 2008;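 active = inhibition above the mean plus 3 SD, with well images judged a real hit on visual review, cut at about 60% in these data, passing the limit was not always enough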
WT yeast gro inh: growth inhibition of WT strain, primary screen, mitochondrial fusion inhibitor project, WT and mutant strains, chemical genetic; mitochondrial fusion phenotypic screen; inhibition, % at 10 µM; actives 2.1% (n = 190,000); AID 1362, 2008; in the data active = inhibition above about 58%; tested in S. cerevisiae
Insulin prom up: insulin promoter activators in MIN6 cells, imaging, high-content screening, mouse beta cells | AID 1625, 2009 | z-score at 5 µM | MIN6 insulin promoter-GFP reporter; stronger effect = higher value | actives 0.3% (n = 190,000);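 active = z-score above 3 at 5 µM with at least 500 cells counted in the well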
Lmaj promast: Leishmania major promastigote growth inhibition, primary screen. Leishmania major promastigotes, resazurin fluorescence viability. inhibition, % at 10 µM. actives 9% (n = 200,000); in the data active = inhibition above about 50%;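 also: promastigotes grown with compound for 44 hours at 28 °C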
Autophagy HCS: autophagy modulators in MEF cells, primary screen, imaging, high-content, MEF GFP-LC3; calls only at 10 µM (by protocol); actives 0.98% (n = 190,000); MEF GFP-LC3 puncta imaging; test concentration mostly 10 µM;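 active = percentage of spot-positive cells more than 3 SD above its plate mean, without a fluorescence outlier flag or 80% toxicity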;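 also: spot-positive cell cutoff set from DMSO-treated cells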
An asterisk follows results filed as active; i = inactive; ? = inconclusive; . = no result given; + = active, no number. Compounds with a hit are over-represented: about 11% of the library has one in this group of screens.

SMILES	INS promoter inh	WT yeast gro inh	Insulin prom up	Lmaj promast	Autophagy HCS
CC1CC(C)(C)NC(=S)N1CC(=O)NCc1ccc(Cl)cc1 (stereo not drawn)	-62	-3	.	-6	i
CC/C(=N/Nc1cccc(Cl)c1)c1cnnc(SC)n1	31	0	0.33	26	i
Cc1c(CCC(C)C)c(-n2ccnc2C)n2c(nc3ccccc32)c1C#N	0	-8	-0.1	1	i
Cc1cccc(C(=O)N(c2ccccn2)C(C)c2ccco2)c1 (stereo not drawn)	-8	2	-0.36	56*	i
O=C1Nc2ccc(Br)cc2C1(O)Cc1ccccn1 (stereo not drawn)	14	-8	0.21	-7	i
CC(=NCc1cccc(Cl)c1)c1nc(-c2ccco2)oc1O	-129	21	-0.34	26	i
O=C(NC(=Nc1nc2ccccc2o1)NC(=O)c1ccccc1)c1ccccc1	-25	-5	-0.58	6	i
O=S(=O)(Nc1ccccc1N1CCCCC1)c1ccc(F)cc1F	.	9	-0.39	17	i
Clc1cccc(-c2nc(NCCN3CCOCC3)c3ccccc3n2)c1	.	11	-0.09	75*	i
CC(=O)c1cccc(CN2CCCC(C(=O)c3ccc4c(c3)OCO4)C2)c1 (stereo not drawn)	.	19	0.33	100*	i
CC(C)CC1c2[nH]c3ccccc3c2CCN1CCCn1cccn1 (stereo not drawn)	.	3	0.72	11	i
CCN1C(=O)NC2C1N(S(C)(=O)=O)CCN2S(C)(=O)=O (stereo not drawn)	-5	-1	0.87	-9	i
CNS(=O)(=O)c1ccc(C)c(S(=O)(=O)NC)c1	.	-6	0.86	-6	i
COCCn1c(SCc2cc(=O)n3cc(C)ccc3n2)nc2ccccc2c1=O	.	-7	-1	-1	i
O=C(NCc1cn(-c2ccccc2)nc1-c1ccccc1)c1cc([N+](=O)[O-])cc([N+](=O)[O-])c1	-30	0	.	100*	i
Cc1ccc(-c2nn(-c3ccccc3)cc2C=C2C(=O)CC(C)(C)CC2=O)cc1	.	-8	.	96*	i
O=C(Nc1ccc(F)cc1)Nc1cc(OCC(F)(F)F)cc(OCC(F)(F)F)c1	3	20	-3.2	99*	i
COc1ccc(OC)c(Nc2nc(-c3sc(NC(=O)c4ccccc4)nc3C)cs2)c1	30	26	-0.36	-1	i
O=[N+]([O-])c1cc([N+](=O)[O-])c2c(=Nc3ccccc3)n(-c3ccccc3)n(O)c2c1	.	47	-0.39	100*	i
Cc1cccc(C(=O)O/N=C(\N)Cc2ccc([N+](=O)[O-])cc2)c1	21	-4	0.05	33	i
CC(=O)c1cccc(NC(=O)Nc2cccs2)c1	38	7	1.2	-8	i
Cc1cc(=O)[nH]n(CCO)c1=O	.	.	-0.01	.	.
CC(C)c1cccc(OCCCCN(C)C)c1	.	2	.	86*	i
O=C(OCC(O)COC(=O)c1cccnc1)c1cccnc1	.	.	-0.23	.	.
COc1ccc(OCCn2cc(/C(N)=N/O)c3ccccc32)cc1	-29	13	3.1*	8	i
SMILES	INS promoter inh	WT yeast gro inh	Insulin prom up	Lmaj promast	Autophagy HCS
CSCC[C@H](NC(=O)Nc1ccc(Oc2ccccc2)cc1)C(=O)O	.	.	0.17	.	.
CCCC1(C)NC(=O)c2ccccc2O1 (stereo not drawn)	41	-16	-0.12	-3	i
CC(=O)c1ccc(N=Nc2ccc(C)cc2)cc1	.	10	-0.6	7	i
CCN1CCN(c2ccc(NC(=O)c3cccc(OCc4ccccc4)c3)cc2)CC1	.	16	.	-2	i
CC1CC(C)CN(Cc2nc(N)nc(Nc3ccc4ccccc4c3)n2)C1 (stereo not drawn)	38	12	-2	95*	i
COc1ccc(-c2noc(-c3ccccc3C(=O)Nc3cccnc3)n2)cc1OC	-6	4	-1.1	71*	i
COc1cc(CN(C)CCc2ccccc2)ccc1OCc1ccccc1	.	-4	-0.66	96*	i
COc1cccc(CNCCO)c1OCc1ccc(Cl)cc1	7	10	.	6	i
Cc1ccc(NC(=S)N2CCN(CCN3C(=O)c4cccc5cccc(c45)C3=O)CC2)cc1	-3	6	-0.24	100*	i
O=C(O)COc1ccccc1-c1ccccc1	.	.	-0.3	.	.
Cc1cc(C)c(NC(=O)C(C)c2cccc(C(=O)c3ccccc3)c2)c(C)c1 (stereo not drawn)	.	35	0.25	6	i
CCNC(=S)N1CCN(C(c2ccccc2)c2ccccc2)CC1	.	51	1.2	0	i
CN(C)c1ccc(/C=C/C=C2/SC(=S)N(c3ccccc3)C2=O)cc1	-296	22	.	18	+
Cc1ccc(CCN2C(=O)c3ccccc3C2C(=O)NCc2cccnc2)cc1 (stereo not drawn)	-56	12	-0.68	-4	i
S=c1[nH]nc(-c2ccco2)n1C1CCCCC1	.	22	1.2	-7	i
O=C(CN(C(=O)CNS(=O)(=O)c1ccccc1)c1ccc2c(c1)OCCO2)NCc1ccco1	.	-25	-1.3	-3	i
COc1ccc(C2CCN(Cc3cccnc3)CC2O)cc1 (stereo not drawn)	.	-9	1.2	88*	i
Cc1ccc2sc(NNC(=O)c3cc(-c4cccs4)nc4ccccc34)nc2c1C	55	31	-0.13	2	i
Cc1cc([N+](=O)[O-])nn1CCCC(=O)Nc1cc(Oc2ccccc2)cc([N+](=O)[O-])c1	7	11	0.87	-3	i
COc1ccc(N(CC(=O)NCCC2=CCCCC2)S(=O)(=O)c2ccccc2)cc1OC	.	-6	-0.13	73*	i
O=C(CSc1ncnc2c1nnn2-c1ccc(F)cc1)NCC1CCCO1 (stereo not drawn)	21	2	-0.01	41	i
O=C1/C(=C/c2ccncc2)CCC/C1=C\c1ccncc1	.	64*	?	101*	+
N#CC1=C(S)N(c2ccccc2)C(c2ccc(-c3ccccc3Cl)o2)NC1=O (stereo not drawn)	32	-5	0	-4	i
COc1ccc(-c2cn3ccc4ccccc4c3n2)cc1	77*	24	0.68	24	i
O=C(N/N=C/c1cn(CCOc2ccccc2)c2ccccc12)c1ccncc1	13	-2	0	12	i
CN1CCc2nc3sc(C(=O)C45CC6CC(CC(C6)C4)C5)c(N)c3cc2C1	.	11	-0.96	96*	i
S=C1NCCc2ccc(Cl)cc2C1c1ccccc1Cl (stereo not drawn)	-15	68*	-1.1	5	i
COC(=O)C(=C/C(C)=C/c1cccnc1)C(=O)OC	.	-24	-1.4	71*	i
